Assay outcomes: PubChem, National Center for Advancing Translational Sciences (NCATS)
S2 tox = viability counter-screen for ATXN expression inhibitors | S2 cells (HEK-293 line with an ATXN2-luciferase reporter) viability, CellTiter-Fluor protease fluorescence, 24 h | 400,000 compounds, 0.49% hits | Potency, µM (highest dose often 56.7 µM), actives largely listed as cytotoxic; further: nearly all actives have a fitted effect of over 40% in size
ATXN2 expr inh = ATXN2 expression inhibition; 360,000 compounds, 0.72% hits; HEK-293 ATXN2-luciferase reporter, luminescence, 24 h; Potency, µM (titrated, usually from 57 µM), for the others: at the top dose activity change, negative = inhibition, most hits filed as inhibitors; further: on the % scale 0 is the no-effect control and ±100 the full control effect; nearly all actives have a fitted effect of over 55% in size
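ATXN2-luciferase reporter cells (luciferase flanked by upstream and downstream ATXN2 gene portions) were treated 24 h at 37 °C with compounds at up to 57 uM. SteadyGlo luminescence gave expression; GF-AFC fluorescence gave viability.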
A549 tox = A549 cytotoxicity, counter-screen for Nrf2 inhibitors; AID 504648; Potency, µM (series often up to 46 µM), inactives show at the highest dose activity change, negative = cytotoxicity, actives largely listed as inhibitors; A549 ARE-Fluc cells, CellTiter-Fluor viability, 18-24 h; 390,000 compounds, 0.16% hits; further: on the % scale 0 is the no-effect control and ±100 the full control effect
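A549 ARE_Fluc cells in 5% FBS OPTI-MEM were exposed to compounds in concentration-response for 18-24 h at 37 deg C. Viability was read by CellTiter-Fluor fluorescence (Ex 405/Em 525) after 30 min, before the luciferase read.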
Nrf2 ARE act = activates Nrf2 signaling; AREc32 ARE-luciferase reporter (MCF7-derived line), luminescence, 24 h; Potency, µM (highest dose often 46.1 µM), inactives show at the highest dose activation, hits mostly activators; 410,000 compounds, 0.31% hits; AID 624171; further: % of control where 0% means no effect; nearly all actives have a fitted effect of over 65% in size
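ARE activation measured as luciferase luminescence (Steady-Glo, 30 min RT) in AREc32_Fluc cells after 24 hr compound exposure at 37 deg C, 5% CO2; cells seeded overnight at 1000/well in OPTI-MEM, 5% FBS.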
Nrf2 inh = blocks Nrf2 signaling; Potency, µM (series often up to 46 µM), for the others: top-dose activity change, negative = inhibition, actives largely listed as inhibitors; AID 504444; A549 ARE-Fluc reporter, luciferase luminescence, 18-24 h; 360,000 compounds, 2.1% hits; further: on the % scale 0 is the no-effect control and ±100 the full control effect; nearly all actives have a fitted effect of over 60% in size
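Nrf2 function is reported as luminescence of an ARE-controlled luciferase in A549 cells. Compounds were tested at several concentrations, and a CellTiter-Fluor read on the same wells flagged cytotoxicity.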
Active calls of the source: *; i = inactive; ? = inconclusive; · = not tested or not shown; [ ] = remark or other dose. Rows were chosen to be rich in hits. Some 2.9% of all compounds tested hit in one or more screens of this group. The call rests on the fitted dose curve; in most records, active means well fitted curve in the direction sought with a large enough effect; inconclusive means small, poorly fitted or top-dose-only effect, or another doubt; inactive means no such curve, though single readings can be large; an effect the other way counts as inactive or inconclusive. Potency means the concentration at half of the fitted maximal effect.

SMILES	S2 tox	ATXN2 expr inh	A549 tox	Nrf2 ARE act	Nrf2 inh
CC(=O)Nc1ccc(NC(=O)COc2cc(O)c3c(c2)OC(C)(C)CC3=O)cc1	i	25%	5%	3%	?
COCCN1C=C(C(=O)OC)C(c2ccc(Cl)cc2)C(C(=O)OC)=C1	·	2%	0%	0%	-8%
Cc1cc(Br)ccc1NC(=O)CNC(=O)Cn1ncc(Cl)c(Cl)c1=O	3.4µM*	4.7µM*	2%	?	9%
Cc1ccc(-c2nc(NC(=O)CSc3nnc4scc(-c5ccccc5)n34)ns2)cc1	i	-31%	?	3%	21µM*
Cc1cc[n+](C(C)C(=O)c2ccc(Cl)cc2)cc1 (stereo unspecified)	i	-17%	-3%	0%	?
Cc1ccc(CN2CCSc3ccc(C(=O)N4CCN(c5ccc(Cl)cc5)CC4)cc32)cc1	i	-14%	1%	1%	-22%
Cc1cccc(OCCn2c(NC(=O)c3ccco3)nc3ccccc32)c1	·	?	-4%	5%	18µM*
COc1ccc(OC)c2[nH]c(=O)c(CCNC(=O)COc3ccccc3)cc12	i	3%	-2%	0%	15%
O=C(CCCOc1ccccc1)OCn1nnc2ccccc2c1=O	i	·	-4%	-1%	0%
CCn1c(COc2ccc(Cl)cc2)nnc1SC1CCc2ccccc2C1=O (stereo unspecified)	i	-25%	0%	3%	26µM*
O=C(c1ccc2c(c1)OCO2)N1CCN(c2ccc(C(F)(F)F)cn2)CC1	?	-20%	0%	5%	12µM*
Cc1cc(C(=O)C(C)OC(=O)c2ccc(NC(=O)CC#N)cc2)c(C)n1-c1ccccc1 (stereo unspecified)	i	?	-12%	1%	18µM*
CCOC(=O)c1ccc(NC(=S)N(Cc2cccnc2)Cc2ccco2)cc1	i	-8%	6%	1%	5%
COc1ccc(OC)c(NC(=O)Cn2c(=O)cc(C)c3c(C)nn(-c4cccc(Cl)c4C)c32)c1	·	·	?	-1%	21µM*
CCN(Cc1nc2ccccc2c(=O)[nH]1)C(=O)c1cccc(NC(=O)c2cccs2)c1	i	0%	0%	8%	-11%
O=c1c2ccccc2nc(SCc2ccc([N+](=O)[O-])cc2)n1-c1ccc(Cl)cc1	i	-8%[11.3 µM]	-2%	0%	1%
COc1ccc(Cl)cc1C=CC=Nc1ccccc1O	i	3%	-7%	10µM*	-7%
COc1ccc(NCC(=O)Nc2cccc(S(=O)(=O)N3CCCC3)c2)cc1Cl	?	?	-21%	1%	18µM*
Cc1ccc2[nH]c(=O)c3cc(C(=O)NCCCN4CCC(C)CC4)sc3c2c1	20µM*	28µM*	1%	5%	10%
c1ccc(COc2ncnc3c2ncn3CCCN2CCN(Cc3cccc4ccccc34)CC2)cc1	?	22µM*	·	-7%	·
CC(=O)N1N=C(c2cccs2)CC1c1cccc([N+](=O)[O-])c1 (stereo unspecified)	i	·	11%	8%	-21%
Cc1cc2oc(=O)c(CC(=O)NCCCO)c(C)c2c2occ(C(C)(C)C)c12	i	5%	3%	2%	-5%
Nc1nc(N)nc(-c2ccc(Cl)c(Cl)c2)n1	i	29%	-4%	-1%	?
Cc1cc(-c2ccc(C(C)C)c(S(=O)(=O)N3CCOc4ccccc43)c2)on1	i	-38%	9%	1%	21µM*
COc1ccc(N2C3=C(CC4=C2CCCC4=O)C(=O)CCC3)cc1	i	-18%	-5%	1%	?
SMILES	S2 tox	ATXN2 expr inh	A549 tox	Nrf2 ARE act	Nrf2 inh
CC(=O)c1sc(Nc2cccc3ccccc23)nc1C	i	-1%	17%	12%	12%
O=C(Nc1cccc(S(=O)(=O)N2CCOCC2)c1)c1ccc2c(=O)n3c(nc2c1)CCCCC3	i	?	?	0%	21µM*
C/C(=N\Nc1ccc(F)cc1F)c1ccccc1O	i	0%	-5%	27%	?
CCc1nc2c(OCC3CCCCC3)cccn2c1N(C)C(=O)c1ccc(C)cc1	28µM*	-6%	·	-1%[9.22 µM]	·
COc1ccc(NC(=O)c2c(NC(=O)C(F)(F)F)sc3c2CCCCC3)cc1	i	-4%	?	8%	1.8µM*
Cc1ccnc(SCCn2c(N3CCC(C)CC3)nc3c2c(=O)[nH]c(=O)n3C)n1	?	-15%	-3%	0%	10%
O=[N+]([O-])c1ccc(O)c(/C=N/Nc2ccccn2)c1	i	2.8µM*	15µM*	5%	?
Cc1noc(C)c1CSc1nc2ccccc2nc1NS(=O)(=O)c1ccc(Cl)cc1	i	-26%	?	0%	9.2µM*
CCOn1c(=O)c(=O)n(OCc2ccccc2)c2ccccc21	?	-22%	-1%	22µM*	·
C#CCOCCOCCOCCNc1nc(N2CCN(C(=O)CCCCCCCCCCNC(=O)[C@H](CCCCN)n3cc(CCO)nn3)CC2)nc(N2CCN(C(=O)CCCCCCCCCCNC(=O)[C@H](CCCN=C(N)N)n3cc(C[C@@H](C)CC)nn3)CC2)n1	18µM*	20µM*	?	-6%	?
O=C(NCc1cccnc1)c1ccc(-c2ccc(F)c(F)c2)c2ccoc12	i	?	·	-1%	·
O=C1NCCN(Cc2ccc(-c3ccccc3)cc2)C1CC(=O)N1CCN(CCO)CC1 (stereo unspecified)	i	-5%	1%	0%	6%
O=[N+]([O-])c1c(NCCCO)cc(Sc2nc3ccccc3s2)c2nonc12	25µM*	?	?	4%	?
N#CC1=C(N)OC2=C(CCc3ccccc32)C1c1ccccc1Cl (stereo unspecified)	i	-36%	?	3%	-1%
COc1ccc(S(=O)(=O)Nc2cccc(N(C)S(C)(=O)=O)c2)cc1Br	?	-11%	-18%	3%	18µM*
Cc1ccc(S(=O)(=O)Nc2cccc3cccnc23)c([N+](=O)[O-])c1	?	10µM*	?	-3%	10µM*
Cc1ccc(Cl)cc1N1CCN(C(=O)CCS(=O)(=O)c2ccc3c(c2)NC(=O)CO3)CC1	i	?	-14%	-1%	16µM*
CN1CCC(=NNC(=O)C(=O)NC2CCCC2)CC1	i	4%	-8%	0%	-1%
O=C(Nc1ccc(N2CCCCC2)cc1)c1ccc([N+](=O)[O-])o1	?	4%	?	?	?
CC(C)CN(C(=O)COC(=O)C1CC1)c1c(N)n(Cc2ccccc2)c(=O)[nH]c1=O	i	7%	-12%	0%	20%
Nc1nnc(C(F)(F)F)s1	i	·	1%	0%	7%
CCC(OC(=O)c1ccc(S(C)(=O)=O)c([N+](=O)[O-])c1)C(=O)NC1C2CC3CC(C2)CC1C3 (stereo unspecified)	6.3µM*	?	·	8%	·
Cc1cccc(C)c1NC(=O)CN1CCN(C(=O)C2CCC2)CC1	i	-15%	-1%	0%	2%
O=C(/C=C/c1ccc(Cl)cc1Cl)Nc1cccc(S(=O)(=O)NC2=NCCC2)c1	?	·	-7%	16%	?
CCN(CC)CCOc1ccc(Br)cc1	i	-10%	1%	0%	2%
